Assay outcomes deposited in PubChem BioAssay by National Center for Advancing Translational Sciences (NCATS).
Only some compounds are listed: those with a hit (about 9% of all), similar ones and a draw of the others.
G9a inh: qHTS Assay for Inhibitors of Histone Lysine Methyltransferase G9a | G9a H3K9 monomethylation, AlphaScreen, 2 h | actives 8.8% (n = 350,000) | Potency, µM (top dose mostly 102 µM), inactives show at the highest dose activity, negative = inhibition, most hits filed as inhibitors | AID 504332, 2011 | Histone-lysine N-methyltransferase EHMT2 (Homo sapiens), Q96KQ7; also: % is scaled to controls: 0 for no effect and ±100 for the full control effect; nearly all actives have a fitted effect of over 75% in size
Target sequence (Q96KQ7 913-1193 limits assumed): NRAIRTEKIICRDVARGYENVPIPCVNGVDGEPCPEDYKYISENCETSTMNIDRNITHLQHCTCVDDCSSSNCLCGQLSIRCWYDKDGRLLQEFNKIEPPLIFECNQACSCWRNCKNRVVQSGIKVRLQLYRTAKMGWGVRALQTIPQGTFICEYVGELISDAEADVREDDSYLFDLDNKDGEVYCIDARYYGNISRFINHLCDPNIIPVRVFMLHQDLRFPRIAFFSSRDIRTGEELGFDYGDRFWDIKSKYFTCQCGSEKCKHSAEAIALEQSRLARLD
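Methyltransferase reactions run at room temperature for 2 h (20 nM enzyme, 500 nM biotin-H3K9 peptide, 20 uM SAM) after a 15 min compound preincubation; product detected by AlphaScreen beads and anti-H3K9me1 antibody.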
HP1b chromo inh: HTS for Inhibitors of HP1-beta Chromodomain Interactions with Methylated Histone Tails; Chromobox protein homolog 1 (Homo sapiens), P83916; AlphaScreen HP1-beta / biotin-H3K9me3 peptide binding; Potency, µM (series often up to 114 µM), without a hit: at the top dose activity change, negative = inhibition, usual class: inhibitors; actives 0.56% (n = 390,000); AID 540317, 2011; also: nearly all actives have a fitted effect of over 70% in size
Target sequence (P83916 whole entry, looked up): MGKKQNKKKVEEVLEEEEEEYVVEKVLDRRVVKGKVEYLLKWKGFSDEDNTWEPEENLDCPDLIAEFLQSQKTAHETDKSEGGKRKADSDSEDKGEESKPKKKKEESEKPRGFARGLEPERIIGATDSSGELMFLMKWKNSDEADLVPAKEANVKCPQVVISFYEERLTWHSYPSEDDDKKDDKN
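HP1-beta protein (50 nM final) preincubated 30 min at room temperature with biotinylated H3(1-18)K9me3 peptide (50 nM) in PBS pH 7.4, 0.01% Tween-20, then compound added for 30 min. AlphaScreen streptavidin donor/nickel chelate acceptor beads (10 ug/mL final), 30 min dark, luminescence read.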
BAZ2B block: qHTS Assay for Inhibitors of BAZ2B. AlphaScreen BAZ2B-H3K14Ac peptide displacement. Bromodomain adjacent to zinc finger domain protein 2B (Homo sapiens), Q9UIF8. actives 4.4% (n = 360,000). Potency, µM (top dose mostly 114 µM), without a hit: at the highest dose activity change, negative = inhibition, usual class: inhibitors; also: % is scaled to controls: 0 for no effect and ±100 for the full control effect; nearly all actives have a fitted effect of over 60% in size
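AlphaScreen displacement of biotin-H3(5-23)K14Ac peptide (50 nM final) from BAZ2B (50 nM final) in PBS pH 7.4, 0.01% Tween-20; complex preformed 30 min RT, then compounds (top 110 uM) 30 min RT, beads 20 min dark.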
JMJD2A Tudor inh: qHTS Assay for Inhibitors of JMJD2A-Tudor Domain; AlphaScreen JMJD2A-Tudor / H3K4me3 peptide binding; Potency, µM (highest dose often 114 µM), inactives show top-dose activity change, negative = inhibition, actives largely listed as inhibitors; actives 4.4% (n = 390,000); also: % is scaled to controls: 0 for no effect and ±100 for the full control effect; nearly all actives have a fitted effect of over 50% in size
12-LOX inh: Primary qHTS assay for inhibitors of human arachidonate 12S-lipoxygenase (ALOX12): Round 2 | Polyunsaturated fatty acid lipoxygenase ALOX12 (Homo sapiens), P18054 | purified 12hLO, xylenol orange hydroperoxide absorbance | Potency, µM (titrated, usually from 108 µM), for inactives: at the highest dose activity change, negative = inhibition, hits mostly inhibitors | actives 1.1% (n = 580,000); also: % is scaled to controls: 0 for no effect and ±100 for the full control effect
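Purified human 12hLO at 150 nM in 25 mM Hepes, 0.01% Triton X-100, pH 7.0, preincubated 15 min at room temperature with compound. Reaction started with 40 uM arachidonic acid, 30 min at room temperature. Hydroperoxide measured by Fe-xylenol orange, 573/405 nm absorbance ratio.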
PLK1 PBD block: qHTS for Inhibitors of PLK1-PDB (polo-like kinase 1 - polo-box domain): Primary Screen | Serine/threonine-protein kinase PLK1 (Homo sapiens), P53350 | Plk1 PBD binding of FITC phosphopeptide, fluorescence polarization | Potency, µM, for the others: max response, negative = inhibition, hits mostly inhibitors | actives 2.8% (n = 360,000) | AID 720504, 2013; also: series mostly up to about 57 µM; % is scaled to controls: 0 for no effect and ±100 for the full control effect; nearly all actives have a fitted effect of over 65% in size
Starred values were filed as active, the others as inactive; ? = inconclusive; / = no result given; [ ] = another dose, or the depositor's remark. Calls follow the shape of the dose curve; as a rule, active = well fitted curve in the direction sought with a large enough effect; inconclusive = small, poorly fitted or top-dose-only effect, or another doubt; inactive = no such curve, though single readings can be large; an effect the other way counts as inactive or inconclusive. Potency is read from the fitted curve at half-maximal effect.

SMILES	G9a inh	HP1b chromo inh	BAZ2B block	JMJD2A Tudor inh	12-LOX inh	PLK1 PBD block
O=C1CC(NNc2ccccc2)C(=O)N1c1ccccc1 (centres undefined)	8.9µM*	5%	-17%	-33%	45µM*	-21%
O=C(O)c1ccccc1CSC1=NCCS1	-30%	4%	-24%	5%	3%	17µM*
CSCCC(NC(=O)/C(=C\c1ccco1)NC(=O)c1ccco1)C(=O)O (centres undefined)	?	29%	-6%	-15%	?	-15%
O=c1[nH]c(=O)c2nc3c4ccccc4c4ccccc4c3nc2[nH]1	40µM*	-7%	56µM*	-32%[11.4 µM]	-4%	21µM*
O=C(OCC(=O)N1CCOCC1)c1ccc2c(c1)OCCO2	-1%	47%	4%	-4%	-24%	-3%
O=C(Nc1cccc(-c2cccc(Cl)c2)c1)C1CCN(Cc2ccccn2)CC1	45µM*	46%	6%	-31%	?	-1%
COc1ccccc1N=C1SCC(=O)N1c1ccccc1OC	28µM*	?	-3%	-12%	?	21µM*
C=CCn1c(SCC(=O)Nc2cc(NC(C)=O)ccc2OC)nnc1-c1ccccn1	-4%	16%	79µM*	?	0%	1%
Cc1ccc(Nc2nc(=O)c3cccnc3s2)c(Br)c1	14µM*	7%	-27%	-21%	-49%	-6%
COc1ccc(N2CCN(S(=O)(=O)CCNC(=O)Cc3ccc(-c4ccccc4)cc3)CC2)cc1	6%[59 µM]	7%[57 µM]	-5%	-11%	?	/
O=C(CCN1C(=O)c2ccccc2C1=O)Nc1ccc(S(=O)(=O)N2CCOCC2)cc1	-36%[59 µM]	-18%	-22%	?	?	24µM*
CCC(CO)NC(=O)c1cc2c(s1)CCC2 (centres undefined)	?	10%	-3%	0%	-3%	-2%
CCOC(=O)C1=C(C)NC(=O)NC1c1cc2c(cc1Br)OCO2 (centres undefined)	-13%[59 µM]	57%	55%	?	0%	-11%
COc1cc(C2/C(=C(/O)c3ccc(F)cc3)C(=O)C(=O)N2CCCC(=O)O)ccc1O (centres undefined)	/	0%	56µM*	?	?	-6%
CC1(C)CN=C(SCc2ccc(C(C)(C)C)cc2)NC1	/	/	/	/	-10%	/
Cc1ccc2nc(N3C(=O)C(O)=C(C(=O)c4ccc(C)o4)C3c3ccco3)sc2c1 (centres undefined)	?	-12%	50µM*	50µM*	0.56µM*	?
O=C(O)c1cc(=O)c2c(Cl)cc(Cl)cc2[nH]1	16%[12.7 µM]	4%	/	50µM*	?	-3%
COc1ccc(N2CCN(c3ccc(N4C(=O)COCC4=O)cc3[N+](=O)[O-])CC2)cc1	50µM*	-14%	?	-32%	-1%	-22%
COc1ccccc1OCCNC(=O)C(=O)c1c[nH]c2ccccc12	25%[59 µM]	8%	-13%	-29%	8%	-7%
COc1cc(/C=C(\C#N)C(=O)c2c[nH]c3ccccc23)cc(OC)c1O	11µM*	?	/	50µM*	-28%	47%
O=C1CC(N2CCN(c3ccc(O)cc3)CC2)C(=O)N1Cc1cccs1 (centres undefined)	-3%[12.7 µM]	?	-9%	56µM*	?	-4%
COc1ccc(/C=C/C(=O)NCCc2nc3ccccc3[nH]2)cc1	0%	18%	12%	-12%	181%	-4%
Cc1ccc(-n2nnnc2SCC(=O)c2c(N)n(C3CC3)c(=O)[nH]c2=O)c(C)c1	0%[59 µM]	26%	-5%	-14%	-16%	-10%
COCc1cccc(C2=CC(=O)C[C@H](c3ccc(F)cc3)C2)c1	4%[0.501 µM]	16%	19%	-16%	2%	30µM*
c1ccc(C(c2nnnn2Cc2cccs2)N2CCN(C3CCCC3)CC2)cc1 (centres undefined)	45µM*	16%	-3%	-24%	0%	1%
SMILES	G9a inh	HP1b chromo inh	BAZ2B block	JMJD2A Tudor inh	12-LOX inh	PLK1 PBD block
O=C(N/N=C\c1ccc([N+](=O)[O-])o1)C1COc2ccccc2O1 (centres undefined)	56µM*	39%	-16%	-11%	-15%	-8%
Cc1c(-n2c(O)c(C3=c4ccccc4=NC3=O)sc2=S)c(=O)n(-c2ccccc2)n1C	45µM*	-12%	-31%	-6%	-8%	-6%
CCCOc1ccc(C2c3c(oc4cc(C)c(C)cc4c3=O)C(=O)N2CCCN(C)C)cc1OCC (centres undefined)	?	31%	-11%	-14%	46%	-1%
Cn1c(=O)c2c(SCc3c(F)cccc3Cl)nc(CC(C)(C)C)nc2n(C)c1=O	-5%[59 µM]	40%	0%	0%	29%	-8%
CCn1c(N2CCC(Cc3ccccc3)CC2)nc2c1c(=O)[nH]c(=O)n2C	?	?	?	-27%[11.4 µM]	?	30µM*
CCN1CCN(C(c2ccc(F)cc2)c2nnnn2Cc2ccc3c(c2)OCO3)CC1 (centres undefined)	/	16%	-10%	-10%	3%	-5%
CCOC(=O)c1oc2cccc(O)c2c1C	-41%[2.33 µM]	-8%	7%	-4%	?	-3%
CC(C)NC(=O)N1Cc2ccccc2OC2(CCN(C)CC2)C1	/	/	/	/	31%	/
COC(=O)NC(=S)Nc1ccc(Oc2ccc(Cl)cc2Cl)c(Cl)c1	-13%[59 µM]	?	-2%	-27%[11.4 µM]	?	3µM*
O=C1NNC(c2ccccc2)=N/C1=C\c1ccco1	/	-12%	71µM*	?	?	?
CC1CC2C3CCC4=CC(=O)C=C[C@@]4(C)[C@]3(F)C(O)C[C@]2(C)[C@]1(O)C(=O)CO (some centres undefined)	-2%[2.33 µM]	/	/	/	/	/
CCN(C(=O)c1sc2nc3n(c(=O)c2c1C)CCCCC3)c1ccccc1F	8.9µM*	58%	-34%	-2%	7%	/
Cc1nnc(NC(=O)c2ccco2)s1	-4%	21%	10%	-13%	21%	-11%
Cc1occc1-c1n[nH]c(=S)n1CC(C)C	4.5µM*	-8%	8%	5µM*	?	-10%
Cc1cc(Oc2ccc(C#N)cc2)nc(NCc2ccccc2)n1	-19%	4%	1%	?	-24%	2.7µM*
Nc1c(N=Nc2ccccc2F)c(=O)[nH]n1-c1ccccc1	-43%	10%	?	?	180%	-11%
CN(CC(=O)Nc1ccc(N2CCOCC2)cc1)C(=O)CCCOc1ccc(Cl)cc1Cl	20µM*	5%	?	-29%	-16%	2%
CC1=C(C(=O)Nc2ccccc2C)C(c2ccncc2)n2nc(SCc3ccccc3)nc2N1 (centres undefined)	0%[59 µM]	23%	-21%	-9%	0%	/
CN(NS(C)(=O)=O)c1c(C#N)c(C(F)(F)F)nn1C	1%	16%	-14%	2%	4%	-4%
Clc1cccc(OCCN2CCN(CCOc3cccc(Cl)c3)CC2)c1	?	-6%	?	?	?	2%
CN1CCN(C(=O)/C(=C\c2cccs2)NC(=O)c2ccccc2)CC1	?	15%	5%	6%	-17%	3%
